# Reference: ChEMBL document CHEMBL3988442, “University of Dundee, Small-Polar-MMV Screening Library” (2021)
# For some of these results: Potency and affinity values are given separately.
# Experiments:
# Design in all cases: scale not given: direction of the effect not stated beside the values
# [1] = target: Protein translocase subunit SecA (Escherichia coli (strain K12)) (UniProt P10408); test: Assay to Identify E. coli SecA ATPase Inhibitors; format: functional; details: 30 µM
# [2] = target: T1, Ubiquitin-activating enzyme e1, putative (Leishmania donovani (strain BPK282A1)) (UniProt E9BSI1); test: Leishmania donovani Ubiquitin Activating Enzyme (LdE1); format: functional; details: 30 µM
# T1 sequence (whole entry): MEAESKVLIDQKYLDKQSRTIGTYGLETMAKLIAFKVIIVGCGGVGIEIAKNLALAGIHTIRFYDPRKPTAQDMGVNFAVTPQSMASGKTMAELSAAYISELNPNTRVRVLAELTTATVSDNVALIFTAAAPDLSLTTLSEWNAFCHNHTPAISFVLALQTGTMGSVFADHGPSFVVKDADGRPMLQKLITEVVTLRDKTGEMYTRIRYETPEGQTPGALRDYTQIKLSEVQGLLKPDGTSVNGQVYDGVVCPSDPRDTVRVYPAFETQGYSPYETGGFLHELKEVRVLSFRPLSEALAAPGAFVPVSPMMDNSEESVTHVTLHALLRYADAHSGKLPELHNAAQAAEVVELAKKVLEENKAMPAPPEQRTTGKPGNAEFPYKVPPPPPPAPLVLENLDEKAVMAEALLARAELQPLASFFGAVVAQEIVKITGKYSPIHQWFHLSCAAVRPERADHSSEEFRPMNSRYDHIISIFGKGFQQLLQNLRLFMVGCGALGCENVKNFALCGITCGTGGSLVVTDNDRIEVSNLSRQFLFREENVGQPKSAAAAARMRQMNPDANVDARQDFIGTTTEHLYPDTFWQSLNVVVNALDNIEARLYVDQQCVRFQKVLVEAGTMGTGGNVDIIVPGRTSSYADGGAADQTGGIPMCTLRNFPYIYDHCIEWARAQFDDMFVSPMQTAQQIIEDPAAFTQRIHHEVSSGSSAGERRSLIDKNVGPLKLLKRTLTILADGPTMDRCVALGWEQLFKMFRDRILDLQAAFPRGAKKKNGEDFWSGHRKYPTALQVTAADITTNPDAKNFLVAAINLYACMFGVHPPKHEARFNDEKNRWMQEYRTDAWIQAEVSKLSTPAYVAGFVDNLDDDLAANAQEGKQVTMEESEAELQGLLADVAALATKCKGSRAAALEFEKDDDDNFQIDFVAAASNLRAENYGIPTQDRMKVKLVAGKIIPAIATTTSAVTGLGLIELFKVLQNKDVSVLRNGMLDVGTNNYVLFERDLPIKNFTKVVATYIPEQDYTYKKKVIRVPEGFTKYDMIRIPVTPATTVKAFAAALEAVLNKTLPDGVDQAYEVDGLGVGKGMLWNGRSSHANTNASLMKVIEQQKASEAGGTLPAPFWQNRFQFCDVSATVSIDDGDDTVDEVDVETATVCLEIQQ
# [3] = target: AMP-activated protein kinase, AMPK (Homo sapiens) (UniProt P54646+O43741+P54619+Q9UGJ0+Q9Y478+Q13131+Q9UGI9); test: AMP-dependent Kinase enzyme assay. An in vitro enzyme assay that detects ADP turnover that is directly proportional to AMPK activity. This uses naive AMPK that is activated during the assay with MK-8722; format: functional; details: 30 µM
# [4] = target: Sialic acid-binding Ig-like lectin 9 (Homo sapiens) (UniProt Q9Y336); test: Hs-Siglec9 ALPHAscreen SOP 20170721; details: 10 µM
# Sequence of Sialic acid-binding Ig-like lectin 9 (Homo sapiens) (Q9Y336 whole entry): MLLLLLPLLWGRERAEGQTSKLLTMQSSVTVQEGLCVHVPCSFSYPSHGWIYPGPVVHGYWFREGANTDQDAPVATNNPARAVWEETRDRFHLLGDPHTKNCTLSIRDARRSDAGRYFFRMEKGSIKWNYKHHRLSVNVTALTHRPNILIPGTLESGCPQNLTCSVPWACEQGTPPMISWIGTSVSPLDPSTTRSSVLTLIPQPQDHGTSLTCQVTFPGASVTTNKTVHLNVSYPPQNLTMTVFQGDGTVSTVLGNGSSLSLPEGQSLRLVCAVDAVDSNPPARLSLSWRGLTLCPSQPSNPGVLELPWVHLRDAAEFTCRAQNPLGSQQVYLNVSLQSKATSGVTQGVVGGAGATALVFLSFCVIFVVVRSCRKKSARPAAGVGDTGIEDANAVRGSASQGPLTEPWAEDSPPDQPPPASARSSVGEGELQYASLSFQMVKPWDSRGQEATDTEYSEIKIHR
# [5] = tested on: Trypanosoma cruzi; test: Trypanosoma cruzi phosphomannomutase and mannose-1-phosphate guanylyltransferase assay; format: functional; details: 10 µM
# [6] = target: T2, Arginase-2, mitochondrial (Homo sapiens) (UniProt P78540); test: in vitro enzyme assay to detect the production of urea directly proportional to the activity of Arginase II; format: functional; details: 33.3 µM; note: in the data most compounds retested in dose-response had high values
# T2 sequence (whole entry): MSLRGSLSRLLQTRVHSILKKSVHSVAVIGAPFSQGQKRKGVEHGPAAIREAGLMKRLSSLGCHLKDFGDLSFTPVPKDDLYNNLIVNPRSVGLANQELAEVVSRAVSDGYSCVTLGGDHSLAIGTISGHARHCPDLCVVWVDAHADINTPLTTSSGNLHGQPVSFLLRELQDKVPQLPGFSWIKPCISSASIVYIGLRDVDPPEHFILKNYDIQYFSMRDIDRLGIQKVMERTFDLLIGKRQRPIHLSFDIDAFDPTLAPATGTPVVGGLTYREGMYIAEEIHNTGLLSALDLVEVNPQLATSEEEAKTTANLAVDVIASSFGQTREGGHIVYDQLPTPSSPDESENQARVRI
# [7] = target: T3, Proteasome subunit beta (Trypanosoma cruzi) (UniProt O96673); test: Trypanosoma cruzi proteasome chymotrypsin-like activity (TcProtChymo) assay.; note: in the data most compounds retested in dose-response had high values; format: functional; details: 9.37 µM
# T3 sequence (whole entry): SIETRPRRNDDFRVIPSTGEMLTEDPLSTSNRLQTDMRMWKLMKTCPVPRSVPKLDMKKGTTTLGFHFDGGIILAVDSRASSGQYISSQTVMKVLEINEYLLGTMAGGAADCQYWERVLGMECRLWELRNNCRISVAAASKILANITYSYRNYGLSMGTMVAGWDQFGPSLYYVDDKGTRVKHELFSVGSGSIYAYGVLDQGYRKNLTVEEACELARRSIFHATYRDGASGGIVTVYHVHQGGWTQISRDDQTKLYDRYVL
# [8] = species on record: Homo sapiens; test: To identify inhibition of the IFN signalling (Jak-Stat) pathway via expression of an eGFP reporter gene under the control of an IFN-stimulated response element (ISRE) containing MxA promoter.; format: functional; details: 30 µM
# [9] = target: T4, Tyrosyl-tRNA synthetase, putative (Trypanosoma cruzi (strain CL Brener)) (UniProt Q4DSP6); test: Trypanosoma cruzi tyrosyl tRNA synthetase (TcYRS) _High Tyrosine SOP; format: functional; details: 30 µM; note: in the data most compounds retested in dose-response had high values
# T4 sequence (whole entry): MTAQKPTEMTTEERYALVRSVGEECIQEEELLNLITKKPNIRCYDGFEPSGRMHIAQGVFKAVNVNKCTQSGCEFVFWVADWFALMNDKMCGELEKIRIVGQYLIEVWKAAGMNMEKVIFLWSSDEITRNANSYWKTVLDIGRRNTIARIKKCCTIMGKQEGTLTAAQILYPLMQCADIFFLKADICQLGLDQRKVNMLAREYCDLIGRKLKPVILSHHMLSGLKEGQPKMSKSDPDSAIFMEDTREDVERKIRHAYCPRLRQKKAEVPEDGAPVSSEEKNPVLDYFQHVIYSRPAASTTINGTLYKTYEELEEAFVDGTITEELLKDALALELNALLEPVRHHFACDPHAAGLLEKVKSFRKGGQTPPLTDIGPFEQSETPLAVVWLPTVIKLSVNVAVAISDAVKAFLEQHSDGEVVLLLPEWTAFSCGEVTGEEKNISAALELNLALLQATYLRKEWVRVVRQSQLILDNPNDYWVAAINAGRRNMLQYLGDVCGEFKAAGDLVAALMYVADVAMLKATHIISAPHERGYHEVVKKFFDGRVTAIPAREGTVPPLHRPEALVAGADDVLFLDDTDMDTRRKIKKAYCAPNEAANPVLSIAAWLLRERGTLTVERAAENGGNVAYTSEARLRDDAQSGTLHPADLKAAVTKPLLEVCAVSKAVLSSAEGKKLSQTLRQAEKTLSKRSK
# [10] = target: T4, Tyrosyl-tRNA synthetase, putative (Trypanosoma cruzi (strain CL Brener)); test: Trypanosoma cruzi tyrosyl tRNA synthetase (TcYRS) SOP; format: functional; details: 30 µM
# [11] = target: Chromo domain-containing protein 1 (Saccharomyces cerevisiae (strain ATCC 204508 / S288c) (Baker's yeast)) (UniProt P32657); test: ScCHD-1 Enzyme Inhibition Assay; format: functional; details: 30 µM; note: in the data most compounds retested in dose-response had high values
# Sequence of Chromo domain-containing protein 1 (Saccharomyces cerevisiae (strain ATCC 204508 / S288c) (Baker's yeast)) (P32657 whole entry, the tested form may be a part): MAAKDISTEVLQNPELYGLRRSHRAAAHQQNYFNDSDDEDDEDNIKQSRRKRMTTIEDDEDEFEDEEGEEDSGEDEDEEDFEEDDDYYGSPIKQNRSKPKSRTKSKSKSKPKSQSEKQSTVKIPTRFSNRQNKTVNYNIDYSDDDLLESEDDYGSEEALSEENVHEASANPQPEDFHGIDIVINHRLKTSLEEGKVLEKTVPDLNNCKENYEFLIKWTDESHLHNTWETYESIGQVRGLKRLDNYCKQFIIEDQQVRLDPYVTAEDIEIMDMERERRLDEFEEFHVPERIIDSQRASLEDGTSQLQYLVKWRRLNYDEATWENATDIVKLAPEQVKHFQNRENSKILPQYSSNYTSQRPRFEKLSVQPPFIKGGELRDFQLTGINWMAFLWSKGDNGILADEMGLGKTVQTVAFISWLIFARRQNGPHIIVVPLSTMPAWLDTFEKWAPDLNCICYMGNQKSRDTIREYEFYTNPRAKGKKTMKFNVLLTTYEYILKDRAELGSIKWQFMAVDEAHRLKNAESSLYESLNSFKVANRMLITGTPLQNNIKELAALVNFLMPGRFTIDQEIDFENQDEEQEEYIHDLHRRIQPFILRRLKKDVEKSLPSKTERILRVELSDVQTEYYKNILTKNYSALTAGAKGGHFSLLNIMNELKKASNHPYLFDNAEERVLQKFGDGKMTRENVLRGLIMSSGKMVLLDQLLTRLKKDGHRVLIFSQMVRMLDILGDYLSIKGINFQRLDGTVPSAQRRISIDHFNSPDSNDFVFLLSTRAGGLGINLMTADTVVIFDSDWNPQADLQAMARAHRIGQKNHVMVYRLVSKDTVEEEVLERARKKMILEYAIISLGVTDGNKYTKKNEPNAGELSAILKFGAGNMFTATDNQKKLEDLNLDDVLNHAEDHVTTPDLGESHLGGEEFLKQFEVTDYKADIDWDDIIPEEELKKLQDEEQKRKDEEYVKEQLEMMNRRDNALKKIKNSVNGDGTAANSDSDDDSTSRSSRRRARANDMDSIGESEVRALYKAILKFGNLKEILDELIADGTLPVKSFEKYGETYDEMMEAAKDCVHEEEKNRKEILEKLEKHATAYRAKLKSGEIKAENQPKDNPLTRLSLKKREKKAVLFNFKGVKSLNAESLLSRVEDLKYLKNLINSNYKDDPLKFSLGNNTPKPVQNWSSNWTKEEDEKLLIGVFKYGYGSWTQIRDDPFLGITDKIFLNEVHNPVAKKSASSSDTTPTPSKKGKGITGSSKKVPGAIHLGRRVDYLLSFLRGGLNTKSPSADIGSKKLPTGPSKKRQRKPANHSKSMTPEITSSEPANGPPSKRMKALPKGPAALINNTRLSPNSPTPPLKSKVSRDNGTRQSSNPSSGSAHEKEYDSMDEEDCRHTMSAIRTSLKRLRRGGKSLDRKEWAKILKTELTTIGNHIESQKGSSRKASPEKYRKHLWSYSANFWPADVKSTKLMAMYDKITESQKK
# Sequence of Protein translocase subunit SecA (Escherichia coli (strain K12)) (P10408 whole entry): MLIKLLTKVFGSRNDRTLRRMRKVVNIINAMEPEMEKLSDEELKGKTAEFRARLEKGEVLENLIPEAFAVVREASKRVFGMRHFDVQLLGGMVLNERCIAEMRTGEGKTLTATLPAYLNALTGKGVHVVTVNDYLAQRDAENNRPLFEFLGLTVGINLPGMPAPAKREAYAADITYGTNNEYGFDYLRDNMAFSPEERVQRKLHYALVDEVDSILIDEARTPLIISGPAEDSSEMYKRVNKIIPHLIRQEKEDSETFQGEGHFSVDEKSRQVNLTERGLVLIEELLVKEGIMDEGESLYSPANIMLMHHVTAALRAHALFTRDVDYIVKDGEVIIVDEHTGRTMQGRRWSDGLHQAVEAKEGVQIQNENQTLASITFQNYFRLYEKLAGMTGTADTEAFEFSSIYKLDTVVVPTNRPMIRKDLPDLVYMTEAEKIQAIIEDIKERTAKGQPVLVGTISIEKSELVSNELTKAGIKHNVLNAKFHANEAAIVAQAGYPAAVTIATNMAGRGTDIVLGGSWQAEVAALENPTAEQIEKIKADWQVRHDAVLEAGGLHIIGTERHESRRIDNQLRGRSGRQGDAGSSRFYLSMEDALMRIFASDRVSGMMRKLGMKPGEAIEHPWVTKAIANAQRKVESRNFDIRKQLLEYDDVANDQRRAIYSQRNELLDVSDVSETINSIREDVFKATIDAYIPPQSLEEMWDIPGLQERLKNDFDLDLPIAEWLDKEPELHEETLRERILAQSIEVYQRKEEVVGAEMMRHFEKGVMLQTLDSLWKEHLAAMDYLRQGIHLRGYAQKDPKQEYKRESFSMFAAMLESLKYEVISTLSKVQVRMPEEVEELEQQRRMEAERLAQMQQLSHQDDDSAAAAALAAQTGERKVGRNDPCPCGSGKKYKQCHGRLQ
SMILES,Percent Effect [1],Percent Effect [2],Percent Effect [3],Percent Effect [4],Percent Effect [5],Percent Effect [6],Percent Effect [7],Percent Effect [8],Percent Effect [9],Percent Effect [10],Percent Effect [11]
CCn1ncc2c1C(COC)CN(Cc1ccsc1)C2 (stereo unspecified),-3.96%,18.9%,-9.13%,5.54%,1.47%,1.24%,6.95%,5.76%,7.53%,16.1%,-11.9%
Fc1ccc(CN2CCO[C@H]3[C@H](OCC4CC4)CC[C@@H]32)cc1,-2.57%,-2.67%,3.82%,0.245%,4.83%,-41.4%,8.89%,-14.2%,2.08%,-30%,-4.58%
Cn1ccc(CN2CCC(c3ccccc3)CC2)cc1=O,-7.43%,15.6%,-2.22%,11.1%,-0.374%,3.92%,8.11%,14.7%,8.74%,19.5%,-7.5%
CN(C)C(=O)N1C[C@@H]2CC[C@H](C1)N(Cc1ccc3nsnc3c1)C2,-2.91%,-1.39%,-8.41%,-5.35%,-2.04%,4.42%,13.2%,-11.8%,0%,2.56%,-0.102%
CN1CCOC(CNCc2coc(-c3ccccc3)n2)C1 (stereo unspecified),0.225%,12.7%,-7.36%,-10.7%,-5.57%,7.22%,8.6%,24.4%,6.4%,13.9%,-5.22%
Cc1ncc2c(n1)CN(CC(=O)Nc1nncs1)CC2,-1.88%,2.63%,-37.1%,5.79%,3.27%,1.08%,6.01%,-6.49%,5.42%,11.1%,-4.76%
Cc1cn(-c2ccccc2)nc1NS(=O)(=O)c1cccc(C(=O)O)c1,-4.24%,0%,9.15%,-6.49%,-9.01%,5%,14.4%,10.4%,-5.38%,-5%,-7.14%
CN1CCN(Cc2cnc3n2CCN(Cc2cccs2)C3)CC1,-1.16%,21.6%,-2.7%,-1.5%,3.62%,2.87%,19.7%,-1.05%,4.32%,20.5%,-0.68%
O=C(c1cc2c(s1)CCC2)N1CCCCC1Cn1cccn1 (stereo unspecified),-4.04%,10.8%,-1.14%,3.35%,-5.11%,-3.88%,-0.539%,2.18%,4.95%,6.1%,1.75%
O=C1N(c2cccc(Cl)c2)Cc2nc(=O)n(Cc3cccc(F)c3)n21,-2.59%,-1.33%,3.81%,5.37%,-4.71%,-10.4%,6.1%,7.11%,-1.06%,2.56%,-8.79%
CCc1ccc(S(=O)(=O)Nc2cc(OC)c(OC)cc2C(=O)O)s1,-4.39%,13.2%,5.52%,-13.6%,-8.12%,2.16%,8.54%,8.65%,-7.39%,-1.24%,-5.49%
